16 molecules from PubChem BioAssay can be followed below.

One assay addresses Albumin (Bos taurus) (UniProt P02769). Kind of assay: bovine serum albumin binders on microarray, profiling panel, artefact control for SMM control protein annotation, biochemical, small-molecule microarray, Alexa647 label, 635/667 nm fluorescence (AID 1118).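 Note: score merges 667 nm emission intensity and signal-to-noise per printed compound spot.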 The note with it: BSA-A647 binding, fluorescence 635 nm, higher = more signal.
Assay [1] in a line: small-molecule microarray binders of probe aXIP, primary screen, biochemical, NeuroSMM set, 635/667 nm fluorescence (AID 1119).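 Note: probe is the protein aXip251-270 applied at 1 µg/mL to compound-printed slides; binding of probe to printed compounds measured as 667 nm fluorescence plus signal to noise.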 The note with it: higher = more signal, called active from +8 up or from −8 down.
A short description of assay [2]: small-molecule binders of probe aNOTCH3, primary screen, biochemical, small-molecule microarray, 635/667 nm fluorescence (AID 1120).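 Note: probe is a biotin-tagged antibody raised against NOTCH3 rather than NOTCH3 protein; score merges spot fluorescence near 667 nm with spot signal to noise.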 To be noted: higher = more signal.
A short description of assay [3]: small-molecule binders of probe aNOTCH2, primary screen, biochemical, small-molecule microarray, 635/667 nm fluorescence (AID 1121).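 Note: score merges feature fluorescence read at 667 nm with its signal to noise.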 To be noted: higher = more signal.
The target of assay [4] is Carbonic anhydrase 2 (Homo sapiens) (UniProt P00918). Kind of assay: CAII small-molecule binders, profiling panel, biochemical, small-molecule microarray, Alexa647-labelled CAII (AID 1122). The note with it: CAII-A647 binding fluorescence, higher = more signal.
A short description of assay [5]: COS7 lysate on small-molecule microarray, probe aHis, 635 nm (AID 1123).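 Note: z-score combines 667nm fluorescence intensity with signal-to-noise per printed compound spot.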 The note with it: COS7 cell lysate, fluorescence, higher = more signal.
Assay [6] in a line: compound binding in COS7 lysate, probe aLAP1, primary screen, cell lysate, small-molecule microarray (AID 1124).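 Note: lysate comes from COS7 cells expressing LAP1 and is applied at 0.3 µg/mL; score merges spot fluorescence near 667 nm with signal-to-noise over triplicate slides.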 The note with it: probe aLAP1, fluorescence, higher = more signal.
The test system of the next assay is Sam68 (KHDRBS1). Kind of assay: Sam68 small-molecule binders, primary screen, biochemical, small-molecule microarray, 635 nm fluorescence (AID 1125).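 Note: score merges 667 nm channel intensity with signal to noise over triplicate slides.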 The note with it: small-molecule microarray binding, higher = more signal.
Assay [7] deals with Chordin-like protein 2 (CHRDL2). Kind of assay: CHRDL2 small-molecule binders, primary screen, biochemical, small-molecule microarray, 635 nm fluorescence (AID 1126).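 Note: printed compound slides probed with Chrdl2 protein at 4 µg/mL for 1 h at 4 C; score merges 667 nm emission intensity with signal to noise over three replicate slides.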 The note with it: small-molecule microarray binding, fluorescence 635 nm; higher = more signal.
For assay [8], the target named is Concanavalin-A (Canavalia ensiformis) (UniProt P02866). Kind of assay: ConA small-molecule binders, primary screen, artefact control for SMM control protein annotation, biochemical, small-molecule microarray, Alexa647 label, 635 nm (AID 1127).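 Note: z combines 667 nm emission intensity with signal-to-noise across three replicate slides.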 The note with it: ConA-A647 binding fluorescence, higher = more signal.

Calls of active or inactive are those of the source.

Chain of Albumin (Bos taurus) (P02769 whole entry, looked up): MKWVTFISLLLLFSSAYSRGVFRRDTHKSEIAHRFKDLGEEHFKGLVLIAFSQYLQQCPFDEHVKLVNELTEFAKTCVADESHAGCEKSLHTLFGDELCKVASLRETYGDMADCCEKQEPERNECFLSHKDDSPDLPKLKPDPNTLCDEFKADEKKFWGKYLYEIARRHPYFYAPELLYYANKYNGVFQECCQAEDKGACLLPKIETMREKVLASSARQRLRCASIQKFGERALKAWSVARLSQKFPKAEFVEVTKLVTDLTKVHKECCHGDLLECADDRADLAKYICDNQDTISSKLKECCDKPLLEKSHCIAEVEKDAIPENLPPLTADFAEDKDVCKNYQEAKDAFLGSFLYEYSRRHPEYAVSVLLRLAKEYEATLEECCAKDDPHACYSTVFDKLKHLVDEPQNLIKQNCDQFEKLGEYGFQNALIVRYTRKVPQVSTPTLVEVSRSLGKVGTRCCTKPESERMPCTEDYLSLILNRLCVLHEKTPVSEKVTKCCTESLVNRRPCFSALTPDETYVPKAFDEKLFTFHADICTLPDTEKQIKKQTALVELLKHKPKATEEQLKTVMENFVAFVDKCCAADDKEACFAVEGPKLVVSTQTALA
Chain of Concanavalin-A (Canavalia ensiformis) (P02866 whole entry, looked up): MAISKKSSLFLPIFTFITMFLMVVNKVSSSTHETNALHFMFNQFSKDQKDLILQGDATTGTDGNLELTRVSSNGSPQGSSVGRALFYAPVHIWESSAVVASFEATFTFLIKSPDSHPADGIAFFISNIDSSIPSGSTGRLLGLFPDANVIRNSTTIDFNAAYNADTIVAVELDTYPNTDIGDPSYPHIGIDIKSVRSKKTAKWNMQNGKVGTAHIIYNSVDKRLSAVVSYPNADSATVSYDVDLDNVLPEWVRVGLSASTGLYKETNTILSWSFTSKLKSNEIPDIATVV

In the case of `CC(C)(C)N1CC=CC23O[C@@H]4/C=C\CCCOC(=O)C4[C@H]2C(=O)N(CCCO)[C@@H]3C1=O` (stereo not given in full), the composite z-score in the assay with Albumin (Bos taurus) is 0.706; in assay [2], 0.134; in [3], -0.0846; in assay [4] it was 0.866; in assay [5] it was 0.644; in assay [6] it was 0.818. Also, the composite z-score in the assay on Sam68 (KHDRBS1) was -0.446; in [7], -1.44; in assay [8], -1.02. Moreover, the composite Z-score in [1] is -0.191 (inactive).

Take `CC(C)(C)OC(=O)CC[C@]1(C(=O)NCC(O)CO)N=C(c2ccc(OCCCO)cc2)O[C@H]1c1ccccc1N=[N+]=[N-]` (stereo not given in full): the composite z-score with Albumin (Bos taurus) amounted to 1.02; in assay [2] it was 0.163; in assay [3], 0.149; in [4], 0.719; in [5], 3.53; in assay [6] it was 1.03. For the same molecule, the composite z-score amounted to 0.723 with Sam68 (KHDRBS1), 0.0058 in [7] and 0.715 in assay [8]. In assay [1], the composite Z-score is 1.33 (inactive).

As for `COc1cc(C(O)C2C=CC3C(=O)N(c4ccccc4)C(=O)C3N2Nc2ccccc2F)cc(OC)c1OC` (stereo not given), the composite z-score came out at 0.834 with Albumin (Bos taurus); 0.0436 in [2]; 0.0409 in assay [3]; 0.648 in assay [4]; 3.14 in [5]; 0.443 in [6]. The results for the composite z-score (in the assay with Sam68 (KHDRBS1); in assay [7]; in assay [8]) were 1.32, -0.755 and 1.1, respectively. The composite Z-score in assay [1] is 0.0894 (inactive).

In the case of `COC(=O)C(CC#Cc1ccc2c(c1)[C@]1(C(=O)N2)[C@H](c2ccc(OCCO)cc2)N2[C@H](c3ccccc3)[C@H](c3ccccc3)OC(=O)[C@H]2[C@@H]1C(=O)N1CCCCCCC1)C(=O)OC`, the composite z-score was found to be 0.576 in the assay with Albumin (Bos taurus); 1.75 in assay [2]; 0.967 in assay [3]; 0.933 in assay [4]; 3.5 in assay [5]; 1.65 in assay [6]. Further, the composite z-score in the assay with Sam68 (KHDRBS1) came out at 1.3; in assay [7], 1.52; in assay [8] it was 1.21. Moreover, the composite Z-score in [1] is 4.71 (inactive).

Consider `Cc1ccc(S[C@]2(C(=O)NC(C)C)CC(=O)N(C3CCCCC3)[C@@H]2c2ccc(CO)cc2I)cc1`, for which the composite z-score was 0.529 with Albumin (Bos taurus); 0.0488 in assay [2]; -0.0727 in [3]; 0.645 in assay [4]; 2.6 in assay [5]; 0.487 in assay [6]. The composite z-score was 1.28 in the assay on Sam68 (KHDRBS1), -0.325 in assay [7] and 1.11 in [8]. Also, in [1], the composite Z-score is 0.339 (inactive).

With `O=C1O[C@@H](c2ccccc2)[C@@H](c2ccccc2)N2[C@@H](c3ccc(OCCO)cc3)[C@]3(C(=O)Nc4ccc(C#CC5(O)CCCCCC5)cc43)[C@@H](C(=O)O)[C@H]12`, the composite z-score with Albumin (Bos taurus) is 0.572; in [2] it was 0.0745; in [3] it was -0.0725; in [4], 0.685; in assay [5], 0.969; in [6], 0.58. The figures for the composite z-score (with Sam68 (KHDRBS1); in assay [7]; in [8]) were 1.34, -0.458 and 0.994, respectively. Also, the composite Z-score in [1] was -0.014 (inactive).

For the molecule `Cc1ccc(S[C@]2(C(=O)NCCCN(C)C)CC(=O)N(C3Cc4ccccc4C3)[C@@H]2c2ccc(CO)cc2I)cc1`, the composite z-score was 0.827 with Albumin (Bos taurus); -0.0569 in assay [2]; -0.18 in [3]; 0.715 in [4]; 0.83 in assay [5]; -0.312 in assay [6]. Further, the composite z-score with Sam68 (KHDRBS1) is 0.125; in assay [7], -0.745; in assay [8], 0.441. For the same molecule, the composite Z-score in [1] was 0.42 (inactive).

Regarding `NC(=O)N1C(=O)C2C(C1=O)C1C=C(CCCO)C2C(c2ccc(CN3CCCC3)cc2)N1Cc1cc2c(cc1Br)OCO2` (stereo not given), the composite z-score with Albumin (Bos taurus) was -0.939; in assay [2] it was -0.323; in assay [3], -0.117; in assay [4] it was 0.339; in [5], 0.344; in [6], 0.117. The composite z-score in the assay with Sam68 (KHDRBS1) is -0.312; in [7] it was 0.192; in [8] it was -0.129. Besides, the composite Z-score in assay [1] was -0.328 (inactive).

For the molecule `C=CC[C@]1(C(=O)NCC(O)CO)COC(c2ccc(OCCCO)cc2)=N1` (stereo not given in full), the composite z-score with Albumin (Bos taurus) is -0.506; in assay [2] it was 0.0897; in assay [3], -0.0209; in assay [4], 0.674; in assay [5], 1.56; in assay [6], 0.553. In addition, the composite z-score with Sam68 (KHDRBS1) was -0.174; in assay [7] it was -0.582; in [8], -1.45. For the same molecule, the composite Z-score in [1] is -0.181 (inactive).

With `C=C(/C(=C/C[C@@H](OC(C)=O)c1cccc(OCCO)c1)c1cnc2ccccc2c1)C(C)C`, the composite z-score in the assay with Albumin (Bos taurus) is 0.286; in assay [2], -0.0787; in [3] it was -0.124; in assay [4], 0.803; in [5], 1.26; in [6], -0.149. In addition, the values for the composite z-score (in the assay on Sam68 (KHDRBS1); in [7]; in [8]) were 0.869, 1.38 and 0.629, respectively. The composite Z-score in [1] is 0.19 (inactive).

As for `C=CCNC(=O)[C@H]1[C@@H]2C(=O)O[C@@H](c3ccccc3)[C@@H](c3ccccc3)N2[C@@H](c2ccc(OCCO)cc2)[C@]12C(=O)Nc1ccccc12`, the composite z-score with Albumin (Bos taurus) is 0.989; in assay [2], -0.261; in assay [3] it was -0.0877; in assay [4] it was 0.74; in assay [5], 2.7; in assay [6] it was 1.15. The composite z-score with Sam68 (KHDRBS1) was 1.29; in [7], -0.832; in [8], 1.13. The composite Z-score in assay [1] is 1.76 (inactive).

Take `CCCc1cc2c(n1CCc1ccc(Cl)cc1)C(C)C1CN(C(=O)c3ccccc3)C(C)(C(=O)OC)C21` (stereo not given): the composite z-score with Albumin (Bos taurus) came to 1.03; in assay [2], 0.201; in assay [3] it was 0.203; in assay [4], 0.862; in assay [5], 2.94; in [6], 1.07. The composite z-score is 1.03 with Sam68 (KHDRBS1), -1.75 in [7] and 1.16 in assay [8]. The composite Z-score in assay [1] is 0.313 (inactive).

In the case of `CC(=O)OCC1C2CC[C@H]3C(OCc4ccc(F)cc4C(F)(F)F)OC[C@]4(C)[C@H]3C2=C(CN4C(=O)OC(C)(C)C)[C@H](C)C1COC(C)=O` (stereo not given in full), the composite z-score with Albumin (Bos taurus) came to 0.349; in assay [2], 0.16; in assay [3] it was 0.117; in assay [4], 0.807; in [5], 0.826; in [6], 0.95. In addition, the values for the composite z-score (with Sam68 (KHDRBS1); in assay [7]; in assay [8]) were 0.0524, -1.86 and 1.12, respectively. The composite Z-score in [1] is -0.342 (inactive).

Turning to `C=C(CCCC)C(=O)CC[C@H](OC(=O)c1ccccc1-c1ccccc1C(=O)O)c1ccc(OCCO)cc1`, the composite z-score with Albumin (Bos taurus) was 0.763; in assay [2], 0.184; in assay [3], -0.185; in assay [4] it was 0.573; in assay [5] it was 1.2; in assay [6] it was -0.0334. Also, the composite z-score came to 0.958 in the assay on Sam68 (KHDRBS1), 0.0139 in assay [7] and 0.969 in assay [8]. In addition, the composite Z-score in assay [1] was -0.235 (inactive).

On to `CC(C)=C1C(=O)C(c2ccccc2)=C2CN3C(=O)N(CCc4ccccc4)C(=O)[C@]3(C)[C@H]21`, for which the composite z-score with Albumin (Bos taurus) is 0.826; in assay [2], 0.0162; in [3], 0.166; in [4], 0.373; in assay [5], 1.23; in [6], -0.414. For the same molecule, the values for the composite z-score (in the assay with Sam68 (KHDRBS1); in assay [7]; in assay [8]) were 0.141, -0.686 and 0.809, respectively. Besides, the composite Z-score in [1] is 0.432 (inactive).

`O=C1C[C@@](C(=O)NCc2ccccc2)(c2ccc([N+](=O)[O-])cc2)[C@@H](c2ccc(CO)cc2)N1C1CCCCC1`: the composite z-score in the assay with Albumin (Bos taurus) is -0.77; in [2], 0.14; in assay [3], 0.0847; in [4] it was 0.317; in assay [5], 2.89; in assay [6] it was 1.76. The figures for the composite z-score (with Sam68 (KHDRBS1); in assay [7]; in assay [8]) were 1.03, 0.575 and 1.07, respectively. Besides, in assay [1], the composite Z-score was 1.06 (inactive).
